ATG4B inh – blocks human ATG4B protease cleavage of LC3 substrate. ATG4B cleavage of LC3-PLA2, NBD-HPC fluorescence, 1 h. AID 504462. actives 0.51% (n = 340,000). inhibition, % at 8.33 µM; in the data active = inhibition above about 40%
Target sequence (Q9Y4P1 whole entry, looked up): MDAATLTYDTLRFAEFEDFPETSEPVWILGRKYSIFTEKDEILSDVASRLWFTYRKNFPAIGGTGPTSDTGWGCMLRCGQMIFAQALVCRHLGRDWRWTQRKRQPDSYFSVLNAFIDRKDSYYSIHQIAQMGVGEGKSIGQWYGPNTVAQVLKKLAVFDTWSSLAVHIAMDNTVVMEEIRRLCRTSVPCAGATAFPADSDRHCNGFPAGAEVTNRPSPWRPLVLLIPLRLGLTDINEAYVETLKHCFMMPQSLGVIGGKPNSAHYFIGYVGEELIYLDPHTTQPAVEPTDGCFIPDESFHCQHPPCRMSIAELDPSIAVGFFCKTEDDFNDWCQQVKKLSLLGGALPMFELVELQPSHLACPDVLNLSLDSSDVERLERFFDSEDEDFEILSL
Calb FLC – affects C. albicans growth with fluconazole; actives 0.57% (n = 300,000); growth inhibition, % (no concentration beside the values); C. albicans CaCi-2 (fluconazole-resistant clinical isolate) + fluconazole, Alamar Blue growth, 48 h;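 active = growth inhibition above about 58% in most replicates, limit read from the data, passing the limit was not always enough; inconclusive = exactly half the replicates above a set limit; inactive = most replicates below a set limit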;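 note: all wells also contain fluconazole at 8 µg/ml as a sub-toxic cotreatment; 0% = median of DMSO wells and 100% = median of geldanamycin control wells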
SUMO Mot1 rescue – blocks SUMOylation pathway, rescuing yeast Mot1-301 growth | growth rescue, % at 18.8 µM | S. cerevisiae Mot1-301 growth rescue, ATP luminescence, 38.5C; percent above DMSO median, 100 means doubled | actives 1% (n = 320,000);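 active = every valid replicate shows activation above 250% relative to neutral control wells; inactive = the rest, any valid replicate at or below 250%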;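 note: OY570 slx delta 5 strain wells were the positive control but not used for scaling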
NadD block – NadD (S. aureus) enzyme inhibition; actives 0.78% (n = 360,000); inhibition, % at 20 µM; purified NadD enzyme, colorimetric absorbance read-out; in the data active = inhibition above about 26%
FAS-TE inh – inhibitors of human fatty acid synthase thioesterase domain; inhibition, % at 15 µM; actives 0.67% (n = 360,000); recombinant FAS-TE, OMFH fluorogenic substrate, fluorescence endpoint; AID 602261; P49327;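 active = compounds whose normalised, plate-corrected inhibition of enzyme fluorescence in the single-dose primary screen is 50% or more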;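 note: 0% = DMSO with enzyme and 100% = substrate without enzyme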
Mot1 SUMO dose – inhibits SUMO pathway, affecting Mot1-301 yeast growth; growth activity, percent, % at 42 µM; S. cerevisiae Mot1-301 galactose growth, ATP luminescence, 24 h; -100 = growth of slx-deleted rescue strain; 2,300 tested, under 10 active; shares compounds with SUMO Mot1 rescue;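 active = Signal drops as the depositor expects, and the fitted half-maximal dose is no more than ten times the top valid tested dose; inconclusive = Poor fit, or a flat curve whose signal drops by 30% to 70%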;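 note: more negative values mean stronger growth rescue toward the control strain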
* marks the source's active call; other numbers are inactive results; u = inconclusive; x = not tested or not shown; + = active, no number. Most compounds without a hit are left out; they make up all but 3.1% or so of the library.

SMILES	ATG4B inh	Calb FLC	SUMO Mot1 rescue	NadD block	FAS-TE inh	Mot1 SUMO dose
COc1ccc(S(=O)(=O)NC2CC3CCC2C3)cc1 (configuration not stated)	4	6	-5	1	-2	x
O=S(=O)(NCCC1CC1(Cl)Cl)c1ccccc1 (configuration not stated)	-4	-34	-3	-5	3	x
CCCCN1C(=O)C(CC(=O)NCc2cccc3ccccc23)CC(C(=O)N(C)C)=C1C (configuration not stated)	x	x	x	5	-10	x
CCc1nn(C)c(N)c1C	5	-5	392*	-2	-3	0
CCc1nnc(NC(=O)c2cccc(S(=O)(=O)N3CCN(c4ccccc4)CC3)c2)s1	-14	-7	572*	15	2	0
COc1ccc(C(=O)Nc2ccnn2C2CCN(Cc3ccccn3)CC2)cc1	22	-2	0	0	-6	x
COc1cccc(OC)c1C(=O)N1CCN(Cc2ccccc2C)CC1	-10	8	359*	0	-9	1
CCCNC(=O)Cn1nc(C)n2c(cc3cc(F)ccc32)c1=O	6	3	+	-8	-9	0
COc1ccc2c(Cl)c(C(=O)NN3CCN(C)CC3)sc2c1	-1	18	587*	-6	-7	-1
CC(C)CC(c1nnnn1C1CCCC1)N1CCN(C(=O)c2ccco2)CC1 (configuration not stated)	2	0	69	2	-8	x
CCN(CC)c1ccc(N=Nc2nn(C)c(C)c2[N+](=O)[O-])cc1	35	23	-2	2	24	x
O=C(c1cn(-c2ccccc2)nc1-c1cccs1)N1CCOCC1	1	1	+	3	-3	0
COc1ccc2c(CN3CCN(c4ccc(Cl)c(Cl)c4)CC3)cc(=O)oc2c1	x	x	x	0	22	x
COc1ccccc1CNC(=O)C1CCC(CNS(=O)(=O)c2ccc(C)cc2)CC1 (configuration not stated)	-3	6	625*	-2	1	0
CC(C)Cn1nc(C(=O)NCc2ccccc2CN2CCCC2)c2ccccc2c1=O	-3	x	-17	-2	-3	x
O=C(NNC(=O)c1cc(-c2ccccc2)nc2ccccc12)c1csc(N2CCOCC2)n1	-12	48	-8	16	5	x
CS(=O)(=O)N1CCCC(C(=O)Nc2ccc(F)cc2F)C1 (configuration not stated)	7	5	+	-8	0	1
CC(=O)Cn1cnc2c(cnn2-c2ccc(C)c(C)c2)c1=O	-2	13	1	-4	-2	x
COc1cc(/C=N/NS(=O)(=O)c2ccc(Br)cc2)ccc1O	1	1	-7	2	-4	x
Cc1cc(C)n(-c2nc3ccccc3nc2N2CCN(C(=O)c3ccccc3)CC2)n1	-2	-5	497*	7	-1	-1
CC1=C(C(=O)N2CCCCCC2)CC(CC(=O)NCCN2CCOCC2)C(=O)N1Cc1ccc(C(C)(C)C)cc1 (configuration not stated)	x	x	x	-7	5	x
CCCCN(C(=O)c1ccncc1)c1c(N)n(CCC)c(=O)[nH]c1=O	4	x	-15	1	-5	x
CC1CCCN(C(=O)Cn2c3ccccc3c3nc4n(c(=O)c32)CCS4)C1 (configuration not stated)	-4	34	-4	-2	0	x
CCCC(C)NC(=O)c1cc(C(=O)OC)cc([N+](=O)[O-])c1 (configuration not stated)	0	4	-16	-4	20	x
O=S(=O)(Cc1ccccc1)N1CCN(c2ccccc2)CC1	-4	-11	583*	-2	-5	0
SMILES	ATG4B inh	Calb FLC	SUMO Mot1 rescue	NadD block	FAS-TE inh	Mot1 SUMO dose
COC(=O)CCCCCCCCCC[N+]1(C)CCCCC1	19	2	-5	6	-7	x
COc1ccc2cc(C(=O)Nc3ccc(Cl)cc3)sc(=O)c2c1OC	14	5	752*	-3	-2	0
CC(C)(C)c1ccc2cccc(F)c2n1	x	x	x	-3	-17	x
CCOC(=O)c1c(C)[nH]c2c1cc(O)c1ccccc12	-12	28	769*	13	4	-1
Cc1ccc(NC(=O)CCC(=O)N/N=C/c2ccccc2O)cc1	1	2	0	7	4	x
CC12CC3(C)CC(C)(C1)CC(C(=O)NC(=S)N1CCCC1)(C2)C3	17	14	766*	3	8	1
CC1CCCCN1C(=S)Nc1ccc2nc3n(c(=O)c2c1)CCCCC3 (configuration not stated)	9	-19	-6	-1	-6	x
CS(=O)(=O)N(CC(=O)N1CCCC1)c1cccc(Cl)c1Cl	-1	7	530*	-4	-6	0
COc1cccc(-n2c(Cc3cc(=O)[nH]c(=O)[nH]3)nnc2SCc2cccnc2)c1	0	-2	511*	1	-2	0
CC(NC(=O)CN1CCN(S(=O)(=O)c2ccc(Br)cc2)CC1)c1ccccc1 (configuration not stated)	-2	7	27	-3	7	x
Cc1ccc(-c2csc3ncn(CC(=O)N4CCOCC4)c(=O)c23)cc1	-8	1	362*	3	-2	0
CCOCCn1c(-c2ccc(OC)cc2)nc2ccccc21	1	-5	477*	4	3	0
Cc1cc(Cl)ccc1C(O)c1ncc(-c2ccc(C(F)(F)F)cc2)[nH]1 (configuration not stated)	x	x	x	4	24	x
CN(C)c1ccnc2sc3c(NCC(O)CO)ncnc3c12 (configuration not stated)	4	-8	616*	-1	-4	0
Cc1nn(Cc2ccc(C(=O)Nc3ccccc3C(F)(F)F)o2)c(C)c1Br	12	4	440*	-7	15	0
CC(C)(c1ccccc1)c1ccc(OCCN2CCOCC2)cc1	4	1	444*	-9	1	0
O=S(=O)(NCc1ccc(Cl)cc1)c1cnc[nH]1	-10	-2	+	-2	-5	1
Cc1ccc(/C(N)=N/OC(=O)/C=C/c2ccccc2)cc1	-8	-3	840*	0	3	0
CCOC(=O)[C@]12CCC=C1N(Cc1ccco1)C(=O)[C@H](CC(=O)N1CCCCC1)C2	x	x	x	9	-14	x
CCOc1ccc(NC(=O)CN(C)C(=O)c2ccc(OCc3ccccc3)c(OC)c2)cc1OCC	-4	30	540*	-8	0	1
O=C1c2ccccc2NC(c2ccc(-c3ccc(F)cc3)o2)N1O (configuration not stated)	6	x	13	6	-3	x
Oc1ccc(C2=CSC3=NCCN23)cc1O	1	-6	718*	-3	-18	0

Source: PubChem BioAssay (several laboratories)
